Assay outcomes as filed in PubChem BioAssay.
HSD17B inhib – qHTS Assay for Inhibitors of HSD17B4, hydroxysteroid (17-beta) dehydrogenase 4; 3-hydroxyacyl-CoA dehydrogenase type-2 (Homo sapiens), Q99714; recombinant HSD17B10, NADH fluorescence kinetic; Potency, µM (series often up to 57.1 µM), usual class: inhibitors; 75,000 tested, 7.6% active; AID 893, 2007;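 further: the protocol describes HADH2 (HSD17B10) and not the HSD17B4 of the title; nearly all actives have a fitted effect of over 70% in size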
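Enzyme plus compound, 15 min room temperature; substrate mix added (NAD+ 1 mM, beta-hydroxybutyryl-CoA 90 uM final); plates read kinetically for NADH fluorescence. HADH2 was His-tagged, E. coli-derived, 20 nM.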
AID923 – qHTS Assay for Allosteric/Competitive Inhibitors of Caspase-1: Spectroscopic Profiling in AFC Spectral Region. compound fluorescence, AFC spectral region (405/520 nm). Potency, µM (top dose mostly 57.5 µM), actives largely listed as activators. 75,000 tested, 1.1% active. AID 923, 2007
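Compound autofluorescence profiled at 405 nm ex/520 nm em during kinetic caspase 1 run (50 nM enzyme, 5 uM Ac-WEHD-AFC, HEPES pH 7.5, 10 mM DTT). Titration up to 57 uM; baseline from regression intercept, normalized to AFC standard curve.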
CRE Fsk mod – Cell signaling CRE-BLA (Fsk stim); Potency, µM (titrated, usually from 38.2 µM), hits mostly activators; 71,000 tested, 2.5% active; CHO CRE-bla reporter (cAMP response element driving beta-lactamase), forskolin EC10, beta-lactamase ratio; AID 662, 2007; active means well fitted activation curve with a large enough effect in the signal ratio, with a control signal flat, not every such curve was filed as active; inconclusive means small, poorly fitted or top-dose-only effect, or effect the other way, or a change in a side signal; the % refers to the signal ratio
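Forskolin analogue NKH 477 at EC10 stimulated CRE-driven beta-lactamase in CHO cells alongside compound dilution series. Beta-lactamase was measured with CCF4, excitation 405 nm, emission ratio 460/530 nm.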
4-MU autofl – qHTS Assay for Spectroscopic Profiling in 4-MU Spectral Region | compound autofluorescence, 340/450 nm, 4-MU equivalents; hits give high values | max dye-equivalent concentration, M | 59,000 tested, 11% active | AID 589, 2007; in the data active means max dye-equivalent concentration above about 10 nM; inconclusive means mostly about 1.1 nM to 9.6 nM
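Compounds in 100 mM Tris, pH 8.0, sat 15 min at room temperature before fluorescence was read at 340 nm excitation/450 nm emission; a per-plate six-point 4-MU standard curve converted signals to dye-equivalent concentration at each compound concentration.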
HADH2 inhib – qHTS Assay for Inhibitors of HADH2 (Hydroxyacyl-Coenzyme A Dehydrogenase, Type II) | 3-hydroxyacyl-CoA dehydrogenase type-2 (Homo sapiens), Q99714 | recombinant HADH2, NADH fluorescence, beta-hydroxybutyryl-CoA | Potency, µM (top dose mostly 57.1 µM), most hits filed as inhibitors | 73,000 tested, 3.4% active; further: nearly all actives have a fitted effect of over 60% in size
Target sequence (Q99714 whole entry, looked up, one chain of several): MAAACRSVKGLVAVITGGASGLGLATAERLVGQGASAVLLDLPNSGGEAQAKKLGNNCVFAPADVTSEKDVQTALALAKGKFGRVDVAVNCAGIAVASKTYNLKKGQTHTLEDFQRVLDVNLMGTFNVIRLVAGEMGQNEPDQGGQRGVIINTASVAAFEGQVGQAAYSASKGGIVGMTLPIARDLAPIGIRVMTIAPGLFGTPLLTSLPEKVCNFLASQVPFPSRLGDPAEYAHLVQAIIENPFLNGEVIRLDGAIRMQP
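Buffer 100 mM Tris-HCl pH 9.0/0.01% Tween-20; HADH2 20 nM; NAD+ 1 mM; beta-hydroxybutyryl-CoA 90 uM (all final). 15 min cpd preincubation, RT.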
A350 fluor – qHTS Assay for Spectroscopic Profiling in A350 Spectral Region | Compound autofluorescence, 340/450 nm, Alexa 350 dye-equivalents; hits give high values | max dye-equivalent concentration, M | 59,000 tested, 11% active; in the data active means max dye-equivalent concentration above about 10 nM; inconclusive means mostly about 1.1 nM to 9.6 nM
Hits are given with their value; - = inactive; ? = inconclusive; . = no result given; [ ] = remark or other dose. Sampled rows, rich in hits. Any-hit rate of the full collection: about 14%. Unless noted, the call rests on the fitted dose curve; in most records, active means well fitted curve in the direction sought with a large enough effect; inconclusive means small, poorly fitted or top-dose-only effect, or another doubt; inactive means no such curve, though single readings can be large; an effect the other way counts as inactive or inconclusive.

SMILES	HSD17B inhib	AID923	CRE Fsk mod	4-MU autofl	HADH2 inhib	A350 fluor
Clc1cccc(Nc2c3c(nc4ncnn24)CCC3)c1	-	-	?	-	-	-
c1ccc2c(c1)CCC[C@H]2C1=NCCN1	-	-	-	-	-	-
O=C(c1csnn1)N1CCC2(CC1)CN(c1ccccc1)C2	-	-	-	-	-	-
CC1(C)CC(=O)C2=C(C1)OC(N)=C(C#N)[C@@]21C(=O)N(CC(N)=O)c2ccccc21	.	.	.	9.2e-08M	.	9.6e-08M
O=C(O)CCCCC1CCSS1 (centres undefined)	16µM	-	-	.	-	.
O=C(Nc1ccc(N2CCOCC2)c(Cl)c1)c1ncn[nH]1	-	-	-	-	-	-
CCOCCCNC(=O)C1CCN(S(=O)(=O)c2c(C)noc2/C=C\c2ccc(OC)cc2)CC1	?	-	?	1.2e-07M	25µM	1.3e-07M
CC1(C)Cc2c(sc3ncn4nc(CCC(=O)O)c(=O)nc4c23)CO1	32µM	-	-	1.3e-08M	-	1.4e-08M
Cc1ccc2nc(SCCC#N)nc(C)c2c1	-	-	?	-	-	-
Cc1cn(C2CC3OCC3O2)c(=O)[nH]c1=O (centres undefined)	-	-	-	-	-	-
Cc1nnc2sc(-c3ccc(NC(=O)CSc4ccc(Cl)cc4)cc3)nn12	?	-	?	?	?	?
CCCCCCN	-	-	-	.	-	.
COC(=O)c1ccc(C#CC(NP(=O)(c2ccccc2)c2ccccc2)c2ccccc2)cc1 (centres undefined)	?	-	-	.	20µM	.
CCOc1ccccc1Nc1nnc(SCC(=O)N2CCCC2)s1	-	-	-	1.5e-08M	-	1.9e-08M
CCC1CCCN1Cn1cnc2c([nH]c3ccc(OC)cc32)c1=O (centres undefined)	25µM	-	-	2.5e-07M	25µM	2.5e-07M
COc1nc(-c2ccc(C)cc2)ccc1-c1noc(-c2cccnc2)n1	?	-	?	1.26e-08M	-	1.36e-08M
Cc1ccsc1C1C(C(=O)O)c2ccccc2C(=O)N1C (centres undefined)	-	-	-	-	-	-
CCOc1cc2[nH]c(=O)n(CCCCC(=O)NCc3ccco3)c(=O)c2cc1OCC	25µM	-	?	-	-	-
Cc1cccc(Nc2ccccc2C(=O)O)c1C	-	-	-	-	-	-
COC(=O)Nc1nc2ccc(C(=O)c3ccccc3)cc2[nH]1	-	-	10µM	-	-	-
CCn1c2ccccc2c2cc(C3C(C#N)=C(C)NC(C)=C3C#N)ccc21	25.1µM	-	?	3.2e-07M	?	3.89e-07M
CCN1CCN(C(=O)c2cc3c(=O)oc4ccc(C)cc4c3s2)CC1	-	-	2.5µM	.	-	.
N#C/C(=C\c1ccc(O)c(O)c1)C(=O)c1ccc(O)c(O)c1	-	-	-	?	1.6µM	?
c1coc(CNc2ncnc3c2oc2ccccc23)c1	-	-	?	-	-	-
CC1CN(c2nc3ccccn3c(=O)c2/C=C(\C#N)S(=O)(=O)c2ccccc2)CC(C)O1 (centres undefined)	-	-	?	-	-	-
SMILES	HSD17B inhib	AID923	CRE Fsk mod	4-MU autofl	HADH2 inhib	A350 fluor
O=C(c1ccco1)N1CCC[C@@]2(CCN(c3ccccn3)C2)C1	?	-	-	-	-	-
O=C(O)c1c(-c2nccc3ccccc23)[nH]c(-c2ccccc2)c1S(=O)(=O)O	-[11.4 µM]	-[11.5 µM]	-[7.6 µM]	4.2e-08M	-[11.4 µM]	4.5e-08M
O=C(Cc1coc2cc3c(cc12)CCC3)OCc1cc(=O)n2c(n1)sc1ccccc12	25µM	-	?	?	?	?
COc1cc(CCC(=O)N2CCN(S(=O)(=O)c3ccc(C)c(C)c3)CC2)cc(OC)c1OC	-	-	-	-	-	-
CCC(C(=O)NCc1ccc(F)cc1)N(Cc1ccco1)C(=O)c1snc(C(N)=O)c1N (centres undefined)	25µM	-	-	9e-08M	-	7.7e-08M
Cc1cc(N2CCC(C)CC2)n2nc(C)c(-c3ccccc3)c2n1	-	-	-	1.88e-08M	-	?
CCc1nc(SCCO)c2oc3ccccc3c2n1	-	-	4µM	?	-	?
C=CCN=C(NC#N)SCc1ccccc1Cl	-	-	?	-	-	-
COc1cc2[nH]c(=O)n(CCC(=O)N3CCc4ccccc4C3)c(=O)c2cc1OC	32µM	-	-	-	-	-
CCOC(=O)N1CCN(c2cc(C)nc3nc(C)nn23)CC1	-	-	-	.	-	.
COc1ccc(NC(=O)COc2ccccc2)c(OC)c1	-	-	-	-	-	-
CCOC(=O)c1cnc(-n2nc(C)cc2C)nc1Nc1ccc(N(C)C)cc1	-	-	0.63µM	-	-	-
Cc1nc2c(-c3ccccc3)c(C)nn2c(C)c1CC(=O)O	-	-	?	-	-	-
CCOc1ccc2[nH]c(=O)c(CN(CC3COCCO3)C(=O)C3CC3)cc2c1 (centres undefined)	4µM	-	-	3.9e-07M	-	6.3e-07M
CCOC(=O)N/N=C1/C[C@@H](O)[C@@H](O)[C@@H]2[C@@H]3C(=O)N(c4cccc(Oc5ccccc5)c4)C(=O)[C@H]3CC[C@@H]12	-[11.4 µM]	-[11.5 µM]	.	.	-[11.4 µM]	.
CCn1c(SCC(=O)NCc2ccc3c(c2)OCO3)nnc1-c1c[nH]c2ccccc12	-	-	-	-	-	-
COc1ccc(C(=O)N2CCC[C@@]3(CCN(c4ccccc4)C3)C2)cc1	-	-	-	-	-	-
CCOC(=O)c1ccccc1NC(=O)CSc1nnc(COc2ccccc2C)n1C	-	-	-	-	-	-
COc1ccc(NC(=O)N2CCC3(CC2)CCN(C(=O)c2cccc(F)c2)CC3)cc1	-	-	-	-	-	-
CN1CCCCCC1=NC1=C(C#N)CCCC1	-	-	-	-	-	-
COc1ccc(-c2cc(C(=O)Nc3ccccc3SC)no2)cc1OC	?	-	-	6.9e-08M	-	8.9e-08M
CS(=O)(=O)c1ccc(CNC(=O)[C@H]2C[C@@H]2[C@H](NP(=O)(c2ccccc2)c2ccccc2)c2ccccc2)cc1	-	-	-	.	-	.
NS(=O)(=O)Cc1noc2ccccc12	-	-	-	-	-	-
Cc1[nH]n2c(=O)c(C#N)c(-c3ccccc3)nc2c1-c1ccccc1	-	-	?	-	-	?
COc1ccc(-n2c(CNC(=O)c3cc(OC)c(OC)c(OC)c3)n[nH]c2=S)cc1	-	-	?	-	-	-
CC(C)(C)c1cc(/C=C(\C#N)C(N)=S)cc(C(C)(C)C)c1O	?	-	?	-	13µM	-
Cc1cc2n(n1)C(c1sccc1C)Nc1ccccc1-2 (centres undefined)	25µM	-	?	?	25µM	1.2e-08M
CCOC(=O)c1cnc(-n2nc(C)cc2C)nc1N(CC)CC	-	-	?	1.2e-08M	-	1.5e-08M
